According to PubChem BioAssay (NCI):
The panel holds about 79,000 compounds, 15% with a hit somewhere; the sample as a whole holds those more often. Cut-off read from the data, not from the text of the source: active = growth inhibition above about 70%; inactive = the rest.

Legend:
[1] = NCI Yeast Anticancer Drug Screen. Data for the rad50 strain (AID 155);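 note: 0% = growth of vehicle-only cultures of the same strain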; details: S. cerevisiae rad50 strain growth inhibition; at 50.0 µM; active compounds read high
In short: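 A DNA repair-deficient yeast mutant serves as the test organism; compound-induced growth inhibition is calculated against vehicle-treated cells.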

[2] = NCI Yeast Anticancer Drug Screen. Data for the mec2-1 strain (AID 157); details: S. cerevisiae mec2-1 strain, at 50.0 µM, active compounds read high
In short: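 mec2-1 yeast strain, carrying an alteration in DNA damage repair or cell cycle control, was exposed to compounds; growth inhibition was measured relative to vehicle-treated controls.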

[3] = NCI Yeast Anticancer Drug Screen. Data for the sgs1 mgt1 strain (AID 161);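 note: 0% = growth of cultures given vehicle only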; details: S. cerevisiae sgs1 mgt1 strain, at 50.0 µM, active compounds read high
In short: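 Percent growth inhibition was derived by comparing compound-exposed mutant yeast with vehicle-exposed cultures. The strain carries alterations in DNA damage repair.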

[4] = NCI Yeast Anticancer Drug Screen. Data for the cln2 rad14 strain (AID 165);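 note: 0% = growth equal to vehicle treated cultures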; details: S. cerevisiae cln2 rad14 strain, at 50.0 µM, active compounds read high
In short: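 Yeast carrying cln2 and rad14 alterations (cell cycle control and DNA damage repair) were exposed to compounds. Growth inhibition was measured against vehicle-treated controls.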

[5] = NCI Yeast Anticancer Drug Screen. Data for the bub3 strain (AID 167); details: S. cerevisiae bub3 mutant strain, at 50.0 µM, active compounds read high
In short: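 Inhibition values come from growth of compound-treated mutant yeast normalised to vehicle-treated controls.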

[6] = NCI Yeast Anticancer Drug Screen. Data for the mlh1 rad18 strain (AID 175); details: S. cerevisiae mlh1 rad18 strain growth inhibition; at 50.0 µM; active compounds read high
In short: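 Growth inhibition of the yeast strain was measured after compound exposure and expressed relative to vehicle-treated controls. The strain carries defined defects in DNA damage repair.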

Measured: growth inhibition

O=C(NC1=NN(Cc2ccccc2)C(=O)C1)c1ccc(S(=O)(=O)F)cc1
inactive: [1] -0.35% | [2] -14.9% | [3] 19.6% | [4] 9.55% | [5] 9.8% | [6] 11.6%

c1ccc(P2(c3ccccc3)=NSN=S=N2)cc1
inactive: [1] -4.75% | [2] -8.7% | [3] -8.65% | [4] -16.6% | [5] 1.35% | [6] -1.45%

CC(=O)NC1C([Se][As](C)C)OC(COC(C)=O)C(OC(C)=O)C1OC(C)=O (stereo unspecified)
inactive: [1] -15.2% | [2] -20.4% | [3] 23.6% | [4] -7.3% | [5] -2.95% | [6] -6.5%

CC1(C)N(C(=S)Nc2ccccc2)C1(C)C
inactive: [1] 6.45% | [2] 1.3% | [3] 5.25% | [4] -26.2% | [5] -5.2% | [6] 5.8%

CN(N)c1ccc([N+](=O)[O-])cc1[N+](=O)[O-]
inactive: [1] -5.75% | [2] -39.1% | [3] -29.8% | [4] -6.2% | [5] -3.2% | [6] -39.1%

CC(C)(C)P(O)(=S)c1ccccc1 (stereo unspecified) (tested in a mixture with another compound)
inactive: [1] 2.65% | [2] 2.1% | [3] 1.9% | [4] -34.2% | [5] -24.6% | [6] 5.35%

CC(Cl)CNC1c2ccccc2CC1O (stereo unspecified)
inactive: [1] -4.4% | [2] -7.8% | [3] -1.45% | [4] -18.6% | [5] -6.4% | [6] 5.45%

CC1CNCCN1c1ccc(Cl)cc1 (stereo unspecified)
inactive: [1] 13.6% | [2] -20.8% | [3] 11.2% | [4] 20.1% | [5] 22.8% | [6] 6.15%

O=[N+]([O-])C(CO)CCCC(CO)[N+](=O)[O-] (stereo unspecified)
inactive: [1] 11.7% | [2] -6% | [3] 5.65% | [4] -37.1% | [5] -20.4% | [6] 11.4%

O=[N+]([O-])OC(c1ccncc1)C(O[N+](=O)[O-])c1ccncc1 (stereo unspecified)
inactive: [1] 7.7% | [2] -2.35% | [3] -6.25% | [4] 16.9% | [5] -5.3% | [6] 21.3%

c1c2c(cc3c1OCO3)-c1cc3ccc4c(c3c[n+]1CC2)OCO4
inactive: [1] 9.2% | [2] -9.1% | [3] 0.35% | [4] 4.9% | [5] -48.5% | [6] -52.5%

CCOP(=O)(OCC)Oc1ccncc1
inactive: [1] -2.8% | [2] -0.3% | [3] -7.6% | [4] -4.25% | [5] 7.75% | [6] 4.1%

CN(C)NP(=O)(NN(C)C)c1ccccc1
inactive: [1] -49.9% | [2] -18.1% | [3] -22.4% | [4] -67.8% | [5] -1.6% | [6] -14.4%

[C-]#[O+].[C-]#[O+].[C-]#[O+].[C-]#[O+].[Cr].c1ccc([PH+](CC[PH+](c2ccccc2)c2ccccc2)c2ccccc2)cc1
inactive: [1] 11.7% | [2] 4.85% | [3] -0.9% | [4] 15.2% | [5] 0.35% | [6] 20.4%

CNC(=O)Oc1cc(C)cc(C(C)C)c1
inactive: [1] 14.3% | [2] 0.05% | [3] 1.6% | [4] 9.15% | [5] 1.3% | [6] 6%

O=c1ccc2cc3ccoc3c(O)c2o1
inactive: [1] 28.6% | [2] 0% | [3] 25.7% | [4] 30.6% | [5] 10.8% | [6] 18.2%

Clc1cc2nncc(N3CC3)c2cc1Cl
inactive: [1] -3.25% | [2] -24.4% | [3] -3.75% | [4] 9.95% | [5] -7.8% | [6] -21.4%

CC[As](=O)(O)c1ccc(OC)c(I)c1
inactive: [1] 1.75% | [2] -15.3% | [3] 18.3% | [4] -76.5% | [5] 4.35% | [6] 0.75%

CNCCc1ccc(O)cc1
inactive: [1] -9.2% | [2] -1.85% | [3] -0.75% | [4] -23.3% | [5] 1.35% | [6] -0.65%

COC(=O)COC1CC[CH-]CC1.[Cl-].[Cl-].[Cl-].[Cl-].[Cl-].[Sb+5].c1ccncc1
inactive: [1] 20.8% | [2] 7.8% | [3] 18.7% | [4] 17.6% | [5] 4.75% | [6] 12.8%

CN(C)CCNC(=O)c1ccc(N(CCCl)CCCl)c([N+](=O)[O-])c1[N+](=O)[O-]
inactive: [1] 36.4% | [2] 20.4% | [3] 30.8% | [4] 17.6% | [5] 9.65% | [6] 34%
